Assay outcomes as filed in PubChem BioAssay.
PAFAH2 inh – PAFAH2 enzyme inhibitors, primary screen, biochemical, fluorescence polarization, human; Platelet-activating factor acetylhydrolase 2, cytoplasmic (Homo sapiens), Q99487; recombinant PAFAH2, FP-rhodamine activity probe; inhibition, % at 3.39 µM; hit rate 0.99% among 340,000;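 active = inhibition above the mean over all tested compounds plus 3 SD, cut at about 30% in these data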;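 also: inhibitors block probe labeling of enzyme so polarization drops; 0% = enzyme with DMSO and 100% = wells lacking PAFAH2 protein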
pPAFAH inh – pPAFAH enzyme inhibitors, primary screen, biochemical, fluorescence polarization, human | Platelet-activating factor acetylhydrolase (Homo sapiens), Q13093 | recombinant pPAFAH, FP-rhodamine probe fluorescence polarization | inhibition, % at 3.39 µM | hit rate 1.5% among 330,000 | AID 463082, 2010;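 active = inhibition above the mean inhibition across the screen plus 3 SD, cut at about 25% in these data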;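 also: inhibitors block binding of the rhodamine activity-based probe so polarization drops; 0% = enzyme with DMSO and 100% = wells lacking pPAFAH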
Target sequence (Q13093 whole entry, looked up): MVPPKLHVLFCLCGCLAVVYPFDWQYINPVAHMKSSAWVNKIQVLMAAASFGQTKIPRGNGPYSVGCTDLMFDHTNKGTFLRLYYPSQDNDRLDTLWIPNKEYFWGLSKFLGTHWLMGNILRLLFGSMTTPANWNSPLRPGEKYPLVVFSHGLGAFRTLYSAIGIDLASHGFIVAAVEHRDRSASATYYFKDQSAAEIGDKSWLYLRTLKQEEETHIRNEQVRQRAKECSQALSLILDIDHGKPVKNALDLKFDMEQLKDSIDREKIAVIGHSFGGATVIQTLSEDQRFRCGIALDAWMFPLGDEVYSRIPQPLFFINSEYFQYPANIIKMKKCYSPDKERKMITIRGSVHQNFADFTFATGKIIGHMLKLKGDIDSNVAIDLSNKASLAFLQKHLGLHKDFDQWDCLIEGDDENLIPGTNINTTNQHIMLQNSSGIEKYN
PME-1 inh – PME-1 inhibitors via competitive probe labeling, primary screen, biochemical, fluorescence polarization, FP-Rh probe, HTS | Protein phosphatase methylesterase 1 (Homo sapiens), Q9Y570 | recombinant PME-1 | inhibition, % at 5.9 µM | hit rate 0.53% among 320,000;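 active = inhibition above the campaign mean of all compounds plus 3 SD, cut at about 26% in these data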;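 also: competitive labeling of PME-1 active site by serine hydrolase directed probe; 0% = PME-1 with DMSO and 100% = wells lacking PME-1 enzyme; inhibitors block probe labeling so polarization falls and inhibition rises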
PAFAH1B3 FP inh – PAFAH1B3 enzyme inhibitors, primary screen, biochemical, fluorescence polarization, human. recombinant PAFAH1B3, FP-rhodamine probe. AID 492972, 2010. Platelet-activating factor acetylhydrolase IB subunit alpha1 (Homo sapiens), Q15102. inhibition, % at 3.39 µM. hit rate 0.28% among 340,000;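 active = inhibition above the screen-wide average of all tested compounds plus 3 SD, cut at about 25% in these data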;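 also: 0% = enzyme with DMSO only and 100% = wells lacking PAFAH1B3 protein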
Target sequence (Q15102 whole entry, looked up): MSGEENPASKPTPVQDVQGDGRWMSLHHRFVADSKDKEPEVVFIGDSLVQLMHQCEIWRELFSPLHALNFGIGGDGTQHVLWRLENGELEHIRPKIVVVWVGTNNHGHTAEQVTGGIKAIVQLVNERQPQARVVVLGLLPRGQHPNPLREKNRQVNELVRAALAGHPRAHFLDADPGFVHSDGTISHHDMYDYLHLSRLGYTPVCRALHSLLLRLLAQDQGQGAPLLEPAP
Fam108B inh – mouse Fam108B serine hydrolase inhibitors, primary screen, counter-screen for RBBP9 inhibitor project, biochemical, fluorescence polarization | inhibition, % at 9.51 µM | hit rate 0.33% among 300,000 | AID 1947, 2009 | recombinant Fam108B, FP-Rh probe fluorescence polarization;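 active = inhibition above the screen mean inhibition plus 3 SD, computed separately per campaign, cut at about 18% in these data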;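 also: inhibitors lower polarization as less probe binds the enzyme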
PAFAH1B2 inh – PAFAH1B2 enzyme inhibitors, primary screen, biochemical, fluorescence polarization, human; inhibition, % at 3.39 µM; hit rate 1.2% among 340,000; Platelet-activating factor acetylhydrolase IB subunit alpha2 (Homo sapiens), P68402; recombinant PAFAH1B2, FP-rhodamine activity probe;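 active = inhibition above the mean of all tested compounds plus 3 SD, cut at about 24% in these data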;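 also: 0% = enzyme with DMSO and 100% = wells lacking PAFAH1B2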
Starred values were filed as active, the others as inactive. An excerpt weighted towards active compounds, which were near 2.9% of everything screened.

`COC(=O)CCCC1=CC2=CC(=O)C(C)(OC(=O)C3CCCC3)C(=O)C2=CO1` (stereo not given) gave PAFAH2 inh 1, pPAFAH inh 32*, PME-1 inh 0, PAFAH1B3 FP inh -1, Fam108B inh -2 and PAFAH1B2 inh 6.
Screening COc1ccc(/C=N\NC(=O)c2cc(O)c(O)c(O)c2)cc1CN1CCN(c2ccc(F)cc2)CC1 returned PAFAH2 inh -6, pPAFAH inh 30*, PME-1 inh 21, PAFAH1B3 FP inh 13, Fam108B inh 14 and PAFAH1B2 inh -6.
O=C(Nc1ccc(Cl)cc1)Nc1nnc(-c2ccncc2)s1 was read as PAFAH2 inh 4, pPAFAH inh 1, PME-1 inh -101, PAFAH1B3 FP inh 8, Fam108B inh 0 and PAFAH1B2 inh -3.
Screening Nc1ccc2c(c1)C(=O)C(=O)c1ccccc1-2 returned PAFAH2 inh 62*, pPAFAH inh 15, PME-1 inh 38*, PAFAH1B3 FP inh 76*, Fam108B inh 66* and PAFAH1B2 inh 25*.
`Cc1csc(NC(=O)CSc2nc3nc(C)cc(C)n3n2)n1` gave PAFAH2 inh 6, pPAFAH inh 4, PME-1 inh 6, PAFAH1B3 FP inh 1 and PAFAH1B2 inh 3.
Screening O=C(O)c1cc(OCc2ccccc2)cc(OCc2ccccc2)c1 returned PAFAH2 inh 12, pPAFAH inh 23, PME-1 inh -2, PAFAH1B3 FP inh 2, Fam108B inh 4 and PAFAH1B2 inh 29*.
`CCOC(=O)c1ccccc1NC(=O)CSc1nnc(C)c(=O)[nH]1` gave PAFAH2 inh 7, pPAFAH inh 2, PME-1 inh 6, PAFAH1B3 FP inh 12, Fam108B inh -2 and PAFAH1B2 inh 34*.
`CCN(CC(=O)Nc1c(F)cccc1F)C(=O)CCc1ccc(OC)cc1` gave PAFAH2 inh 2, pPAFAH inh 3, PME-1 inh 41*, PAFAH1B3 FP inh 2, Fam108B inh -1 and PAFAH1B2 inh 3.
For O=C(N/N=C/c1cc(Br)c(O)c(Br)c1)c1cc2c(ccc3ccccc32)o1 the results were PAFAH2 inh 29, PAFAH1B3 FP inh 43* and PAFAH1B2 inh 49*.
For Cc1onc(-c2ccccc2)c1C(=O)Nc1nnc(C(C)(C)C)s1 the results were PAFAH2 inh 2, pPAFAH inh 0, PME-1 inh -3, PAFAH1B3 FP inh 4, Fam108B inh 2 and PAFAH1B2 inh 7.
CCn1c(SCC(N)=O)nc2c(c1=O)C1(CCCC1)Cc1ccccc1-2 was read as PAFAH2 inh 7, pPAFAH inh 5, PME-1 inh -1, PAFAH1B3 FP inh -2, Fam108B inh 10 and PAFAH1B2 inh 31*.
Screening Cc1ccn2cc(CCNS(=O)(=O)c3ccc([N+](=O)[O-])cc3)nc2c1 returned PAFAH2 inh -3, pPAFAH inh 30*, PME-1 inh -3, PAFAH1B3 FP inh 11, Fam108B inh -1 and PAFAH1B2 inh 11.
COc1ccc(CN2CCN(C(=O)c3ccc(S(=O)(=O)NCc4ccco4)cc3)CC2)cc1 was read as PAFAH2 inh 2, PAFAH1B3 FP inh 3 and PAFAH1B2 inh 9.
For CCN(CC(=O)NCc1cccs1)C(=O)c1cccc(S(=O)(=O)Nc2cccc(C)c2)c1 the results were PAFAH2 inh 7, pPAFAH inh 31*, PME-1 inh 3, PAFAH1B3 FP inh 9 and PAFAH1B2 inh 3.
For Cc1ccc(C(=O)O/N=C(\N)Cc2cccs2)c(Cl)c1 the results were PAFAH2 inh 35*, pPAFAH inh 12, PME-1 inh 4, PAFAH1B3 FP inh 1, Fam108B inh 0 and PAFAH1B2 inh 5.
Cc1ccc(-c2nnc(SCC(=O)NCCN3C(=O)CSC3=O)n2C)cc1 was read as PAFAH2 inh 4, pPAFAH inh 4, PME-1 inh -2, PAFAH1B3 FP inh 1 and PAFAH1B2 inh 3.
Screening Brc1ccsc1-c1csc(-c2ccncc2)n1 returned PAFAH2 inh -1, pPAFAH inh 12, PME-1 inh 6, PAFAH1B3 FP inh 13, Fam108B inh -4 and PAFAH1B2 inh 4.
`CCOC(=O)C1CCN(C(=O)c2cc(S(=O)(=O)N3CCOCC3)ccc2C)CC1` gave PAFAH2 inh 2, pPAFAH inh 5, PME-1 inh 0, PAFAH1B3 FP inh 1 and PAFAH1B2 inh 7.
For O=C(/C=C/c1ccco1)NC1CCCC1 the results were PAFAH2 inh 1, pPAFAH inh 3, PME-1 inh -1, PAFAH1B3 FP inh 6, Fam108B inh -3 and PAFAH1B2 inh 2.
For CC(C)=CCC/C(C)=C/CNC(=O)CC1C[C@H](C(=O)N2CCCCC2)[C@@]2(C)c3[nH]c4ccccc4c3CCN2C1=O (stereo not given in full) the results were PAFAH2 inh 2, pPAFAH inh 3, PAFAH1B3 FP inh 1 and PAFAH1B2 inh -1.
Screening Cc1cc(NC(=O)CNCC(c2ccccc2)N(C)C)c([N+](=O)[O-])cc1C (stereo not given) returned PAFAH2 inh 3, pPAFAH inh -4, PME-1 inh 0, PAFAH1B3 FP inh -6, Fam108B inh -1 and PAFAH1B2 inh 3.
COc1ccc2[nH]c(=O)cc(C(=O)O)c2c1 was read as PAFAH2 inh 6, pPAFAH inh 8, PME-1 inh -3, PAFAH1B3 FP inh 14, Fam108B inh 7 and PAFAH1B2 inh 3.
O=C1c2cccc(O)c2C(=O)c2c(O)cccc21 was read as pPAFAH inh 14, PME-1 inh 7 and Fam108B inh 4.
Screening Cc1ccc(S(=O)(=O)Nc2cc(C)c(O)c(S(=O)(=O)c3ccc(C)cc3)c2)cc1 returned PAFAH2 inh 17, pPAFAH inh 5, PME-1 inh -4, PAFAH1B3 FP inh 8, Fam108B inh -1 and PAFAH1B2 inh 34*.
`Cc1ccc(Cl)cc1NC(=O)CCS(=O)(=O)c1cccc2nonc12` gave PAFAH2 inh 3, pPAFAH inh 9, PME-1 inh 1, PAFAH1B3 FP inh 3, Fam108B inh 0 and PAFAH1B2 inh 8.
COc1ccc(C(C)NC(=S)NCc2ccc(F)cc2)cc1OC (stereo not given) was read as PAFAH2 inh 0, pPAFAH inh -7, PME-1 inh 5, PAFAH1B3 FP inh -5, Fam108B inh 2 and PAFAH1B2 inh -4.
Screening CCOc1ccccc1NC(=O)C(=O)N/N=C/c1cc(Br)ccc1O returned PAFAH2 inh 10, pPAFAH inh 26*, PME-1 inh -1, PAFAH1B3 FP inh 4, Fam108B inh 0 and PAFAH1B2 inh 5.
